Screening results (PubChem BioAssay)
In the library only some 15% were active in any assay of this set; here they are far more common.
DT40 TDP1 CPT: DT40-hTDP1 cell growth loss with CPT; chicken DT40 Tdp1-/-;hTDP1 cells + 20 nM CPT, ATP luminescence, 48 h; Potency, µM (highest dose often 46.2 µM), without a hit: at the highest dose activity change, negative = growth inhibition, actives largely listed as inhibitors; actives 12% (n = 420,000); AID 686979; note: nearly all actives have a fitted effect of over 55% in size
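Cell growth measured by CellTiter-Glo luminescence after a minimum 48 h, 37 C compound exposure with 20 nM CPT in Tdp1-knockout DT40 cells stably expressing hTDP1, seeded 400/well; qHTS titration format.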
ALOX12 inh: inhibitors of human 12S-lipoxygenase ALOX12 | P18054 | purified 12hLO, xylenol orange hydroperoxide absorbance | Potency, µM (titrated, usually from 108 µM), inactives show at the highest dose activity change, negative = inhibition, actives largely listed as inhibitors | actives 1.1% (n = 580,000) | AID 1671190
Target sequence (P18054 whole entry, looked up): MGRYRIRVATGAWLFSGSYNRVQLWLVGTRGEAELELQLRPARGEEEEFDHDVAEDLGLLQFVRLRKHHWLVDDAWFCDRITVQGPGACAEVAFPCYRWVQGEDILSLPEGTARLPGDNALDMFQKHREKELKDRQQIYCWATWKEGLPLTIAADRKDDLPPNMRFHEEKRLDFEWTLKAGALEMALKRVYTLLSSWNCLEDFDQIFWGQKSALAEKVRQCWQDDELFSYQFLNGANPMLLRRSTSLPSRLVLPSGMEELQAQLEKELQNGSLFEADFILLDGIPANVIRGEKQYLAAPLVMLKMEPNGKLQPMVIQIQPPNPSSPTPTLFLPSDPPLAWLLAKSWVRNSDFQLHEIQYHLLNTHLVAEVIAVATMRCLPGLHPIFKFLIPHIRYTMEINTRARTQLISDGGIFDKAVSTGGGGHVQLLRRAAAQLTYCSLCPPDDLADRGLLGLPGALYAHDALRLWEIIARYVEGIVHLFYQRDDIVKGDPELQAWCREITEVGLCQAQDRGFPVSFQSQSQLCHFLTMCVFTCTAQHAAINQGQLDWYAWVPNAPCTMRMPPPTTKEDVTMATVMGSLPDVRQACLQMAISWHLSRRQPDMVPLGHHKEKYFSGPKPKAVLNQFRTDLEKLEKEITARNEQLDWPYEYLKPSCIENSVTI
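Hydroperoxide product was detected by ferrous iron/xylenol orange as the 573 to 405 nm absorbance ratio. Arachidonic acid at 40 uM (final) was turned over for 30 min at room temperature by 150 nM human 12hLO, pH 7.0 Hepes buffer, after 15 min compound preincubation.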
RORgamma inh: ROR gamma (mouse) transcription inhibition. P51450. Drosophila S2 Gal4-RORgamma UAS-luciferase reporter, 20 h. Potency, µM (series often up to 53.6 µM), inactives show at the top dose activity change, negative = inhibition, actives largely listed as inhibitors. actives 5.4% (n = 310,000). AID 2551; note: nearly all actives have a fitted effect of over 60% in size
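A Gal4/UAS one-hybrid system in insect cells: metallothionein-promoter Gal4–ROR gamma fusion plus Photinus luciferase reporter. Copper sulfate 700 uM final, 20 hr ambient incubation, luminescent detection after 10 min with reagent.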
TDP1 cell noCPT: qHTS for Inhibitors of human tyrosyl-DNA phosphodiesterase 1 (TDP1): qHTS in cells in absence of CPT; Potency, µM (series often up to 46.2 µM), for inactives: at the top dose activity change, negative = growth inhibition, actives largely listed as inhibitors; actives 15% (n = 420,000); DT40 Tdp1-/- hTDP1 cells, no CPT, ATP luminescence, 48 h; AID 686978, 2013; note: nearly all actives have a fitted effect of over 55% in size
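A cellular qHTS used chicken DT40 cells lacking endogenous Tdp1 but carrying stably transfected human TDP1. Compounds were applied without camptothecin, and cell growth kinetics were judged by ATP-dependent luminescence after ≥48 hr.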
Gal4-VP16 FLuc: inhibits Gal4-VP16 luciferase reporter, ROR gamma counter-screen. AID 2546. Drosophila S2 Gal4-VP16 UAS-luciferase, luminescence, 20 h. Potency, µM (series often up to 53.6 µM), for the others: at the highest dose activity, negative = inhibition, hits mostly inhibitors. actives 3.5% (n = 310,000);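 note: Gal4-VP16 expression switched on by copper sulfate through the metallothionein promoter; nearly all actives have a fitted effect of over 50% in size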
ELG1 DNA repair: blocks ELG1-dependent DNA repair in HEK293T cells | HEK293T ELG1-luciferase reporter, luminescence, 16 h; DNA damage induced by 5-fluorouridine | Potency, µM (highest dose often 46.1 µM), for inactives: at the highest dose activity change, negative = inhibition, hits mostly inhibitors | actives 2.3% (n = 330,000) | AID 504467; note: nearly all actives have a fitted effect of over 55% in size
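Step one: seed 2,000 cells per well. Step two: pin-transfer compound or DMSO alongside 5-fluorouridine. Step three: incubate 16 hr, 37 °C, 5% CO2. Step four: add ONE-Glo, wait 30 min, read luminescence.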
* marks the source's active call; other numbers are inactive results; u = inconclusive; x = not tested or not shown; [ ] = another dose, or the depositor's remark. Calls come from the whole dose curve; as a rule, active = well fitted curve in the direction sought with a large enough effect; inconclusive = small, poorly fitted or top-dose-only effect, or another doubt; inactive = no such curve, though single readings can be large; an effect the other way counts as inactive or inconclusive. % is set by controls: 0 for no effect and ±100 for the full control effect; potency is the fitted concentration of half-maximal effect.

SMILES	DT40 TDP1 CPT	ALOX12 inh	RORgamma inh	TDP1 cell noCPT	Gal4-VP16 FLuc	ELG1 DNA repair
COC(=O)c1ccc(/C=N/Nc2nc(N3CCCCC3)nc(N3CCCCC3)n2)cc1	-9.5%	3.0%	-8.2%	-43.8%	-5.0%[10 µM]	7.4%
CCCCN1C(=O)C(CC(=O)NCc2cccc3ccccc23)CC(C(=O)N(CC)CC)=C1C (configuration not stated)	u	-6.0%	x	u	x	x
COc1cc(O)ccc1-c1nc2ccc(Br)cn2c1Nc1ccccc1C	20.6µM*	-16.3%	x	9.2µM*	x	x
Cc1cc(C)c(C#N)c(SCc2ccccc2[N+](=O)[O-])n1	-0.5%	-14.8%	44.5%	u	u	-0.8%
COc1cc(/C=N\NC(=O)c2ccc(Cn3nc([N+](=O)[O-])c(Cl)c3C)o2)ccc1O	-4.7%	194.0%	-3.1%	u	8.4%	u
Cn1c(SCc2ccc(F)cc2Cl)nc2ccccc2c1=O	u	186.9%	x	14.6µM*	x	-1.1%
Cc1ccc(CNC(=O)c2ccc(S(=O)(=O)N3CCCCCC3)cc2)cc1	20.6µM*	-5.9%	x	4.11µM*	x	x
CCOC(=O)c1oc2cc(C)cc(C)c2c1C	-10.7%	483.1%	u	-6.1%	13.2%	-1.4%
CCOC(=O)c1cnc2ccc(OC(F)(F)F)cc2c1Nc1ccccc1C(=O)O	u	0.0%	x	14.6µM*	x	x
COc1ccccc1-c1cnc(C(O)c2ccc(C(C)(C)C)cc2)[nH]1 (configuration not stated)	u	-11.6%	x	18.4µM*	x	x
CCC(Sc1nc(C)cc(C)n1)C(=O)Nc1nccs1 (configuration not stated)	28.2%	302.2%	u	5.8%	u	18.3µM*
O=C(NCCc1nc2ccccc2n1Cc1c(F)cccc1Cl)c1ccco1	u	-6.1%	x	u	x	x
COC(=O)c1cc(N)cc(C(=O)OC)c1	x	52.3%	x	x	x	x
COc1ccc(C(CNC(=O)c2oc3ccccc3c2C)N2CCCCC2)cc1 (configuration not stated)	16.4µM*	-9.8%	x	23.1µM*	x	x
CSCCC(NC=O)C(=O)NC(C)C(=O)O (configuration not stated)	2.91µM*	8.3%	x	0.651µM*	x	x
Cc1cc(C)c(NC(=O)C(C)n2nnc3sc(-c4ccccc4)cc3c2=O)c(C)c1 (configuration not stated)	u	u	x	0.1%	x	x
Clc1ccc(CN2CCC(CNc3ncnc4onc(-c5ccc(Cl)cc5)c34)CC2)cc1	u	u	x	23.1µM*	x	x
CCCCCC(=O)Nc1cc(S(=O)(=O)N2CCOCC2)ccc1N1CCCCC1	u	-12.0%	x	20.6µM*	x	12.8%
CCCNC(=O)NC[C@H]1O[C@@H]2C[C@@H](CC(=O)NCc3cnn(C)c3)O[C@@H]2[C@@H]1O	x	-20.4%[176 µM]	x	x	x	x
CCOc1ncccc1C(=O)Nc1ccc(S(=O)(=O)NC2=NCCCCC2)cc1	6.7%	0.0%	-8.1%	-24.2%	-10.1%	7.1%
COc1cc2c(NC3CCN(C)CC3)nc(N3CCCN(C)CC3)nc2cc1OCC1CCCNC1 (configuration not stated)	-15.8%	x	x	-0.1%	x	x
O=c1[nH]cccc1NS(=O)(=O)c1ccccc1Cl	x	35.5µM*	x	x	x	x
